Structures can show the parent of a compound that is named as a salt.
What was measured:
[1] = system: Vero E6 infected with SARS-CoV-2; test: morphology score (similarity to uninfected cells); higher = more like uninfected cells; conditions: 24 h
[2] = system: Vero E6 infected with SARS-CoV-2; test: SARS-CoV-2 infection rate relative to infected DMSO; higher = more infection, active = 60 or less; conditions: 24 h

C=C1CC[C@@]2(O)[C@H]3Cc4ccc(O)c5c4[C@@]2(CCN3CC2CC2)[C@H]1O5 [nalmefene] (10 µM)
morphology score [1]: -0.0409
SARS-CoV-2 infection rate [2]: 112% (inactive)

NC[C@@](O)(c1ccc(Cl)cc1)c1ccc(-c2cn[nH]c2)cc1 (10 µM)
morphology score [1]: 0.174
SARS-CoV-2 infection rate [2]: 108% (inactive)

OC[C@H]1O[C@H](O[C@H]2O[C@H](CO)[C@@H](O)[C@H](O)[C@H]2O)[C@H](O)[C@@H](O)[C@@H]1O [cabaletta] (10 µM)
morphology score [1]: -0.0856
SARS-CoV-2 infection rate [2]: 104% (inactive)

COc1ccc(CN(CCN(C)C)c2ncccn2)cc1 [thonzylamine] (10 µM)
morphology score [1]: 0.0251
SARS-CoV-2 infection rate [2]: 110% (inactive)

COc1ccc(CCc2nc3cc(-c4c(C)noc4C)ccc3n2C[C@H](C)N2CCOCC2)cc1Cl (0.833333 µM)
morphology score [1]: -0.0905
SARS-CoV-2 infection rate [2]: 113% (inactive)

CC(=O)O[C@]1(C(C)=O)CC[C@H]2[C@@H]3CCC4=CC(=O)CC[C@]4(C)[C@H]3CC[C@@]21C [hydroxyprogesterone-acetate] (10 µM)
morphology score [1]: 0.0136
SARS-CoV-2 infection rate [2]: 104% (inactive)

CCCCCCCCCC(=O)OCCN1CCN(CCCN2c3ccccc3Sc3ccc(C(F)(F)F)cc32)CC1 [fluphenazine-decanoate] (10 µM)
morphology score [1]: -0.147
SARS-CoV-2 infection rate [2]: 112% (inactive)

N=C(N)NCCC[C@H](NC(=O)c1sccc1NS(=O)(=O)c1cccc2nsnc12)C(=O)O (10 µM)
morphology score [1]: 0.0108
SARS-CoV-2 infection rate [2]: 108% (inactive)

CN1CCN(c2ccc3[nH]c(-c4ccc5[nH]c(-c6ccc(O)cc6)nc5c4)nc3c2)CC1 [pibenzimol] (10 µM)
morphology score [1]: 0.0018
SARS-CoV-2 infection rate [2]: 110% (inactive)

NC(=O)C(c1ccccc1)(c1ccccc1)[C@@H]1CCN(CCc2ccc3c(c2)CCO3)C1 [darifenacin] (10 µM)
morphology score [1]: -0.025
SARS-CoV-2 infection rate [2]: 106% (inactive)

CC(=O)O[C@H]1C[C@@]2(C)[C@@H](C[C@@H](O)[C@H]3[C@@]4(C)CC[C@@H](O)[C@@H](C)[C@@H]4CC[C@@]32C)/C1=C(\CCC=C(C)C)C(=O)O [fusidic-acid] (10 µM)
morphology score [1]: 0.063
SARS-CoV-2 infection rate [2]: 98% (inactive)

O=C(C[S+]([O-])C(c1ccccc1)c1ccccc1)NO (stereo unspecified) [adrafinil] (10 µM)
morphology score [1]: 0.2
SARS-CoV-2 infection rate [2]: 100% (inactive)

CCCCCCN(CCCCCC)C(=O)Cc1c(-c2ccc(F)cc2)[nH]c2ccccc12 (10 µM)
morphology score [1]: -0.0301
SARS-CoV-2 infection rate [2]: 106% (inactive)

CCC(CC)C(c1ccc(Nc2nc3ccccc3s2)cc1)n1cncn1 (stereo unspecified) [talarozole] (10 µM)
morphology score [1]: 0.326
SARS-CoV-2 infection rate [2]: 74.5% (inactive)

CN[C@@H]1[C@@H](O)[C@@H](O[C@@H]2[C@@H](O)[C@H](O[C@H]3O[C@H](CN)[C@@H](O)[C@H](O)[C@H]3O)[C@@H](N)C[C@H]2NC(=O)[C@@H](O)CN)OC[C@]1(C)O [isepamicin] (10 µM)
morphology score [1]: 0.0671
SARS-CoV-2 infection rate [2]: 109% (inactive)

COC1CCN(c2cccc(-c3cc(NC(C)=O)nc(-n4nc(C)cc4C)n3)n2)CC1 (10 µM)
morphology score [1]: -0.0121
SARS-CoV-2 infection rate [2]: 104% (inactive)

CO[C@H]1CC=C2CCN3CCC4=C(CC(=O)OC4)[C@]23C1 (10 µM)
morphology score [1]: 0.059
SARS-CoV-2 infection rate [2]: 106% (inactive)

c1cnc2c([O][Ga]([O]c3cccc4cccnc34)[O]c3cccc4cccnc34)cccc2c1 [gallium-triquinolin-8-olate] (10 µM)
morphology score [1]: 0.775
SARS-CoV-2 infection rate [2]: 16.5% (active)

CN1C(CSCC(F)(F)F)Nc2cc(Cl)c(S(N)(=O)=O)cc2S1(=O)=O (stereo unspecified) [polythiazide] (10 µM)
morphology score [1]: 0.2
SARS-CoV-2 infection rate [2]: 100% (inactive)

CC(=O)Nc1c(I)cc(I)c(C(=O)O)c1I [acetriazoic-acid] (10 µM)
morphology score [1]: 0.138
SARS-CoV-2 infection rate [2]: 112% (inactive)

COC(=O)[C@]12CCC(C)(C)C[C@H]1[C@H]1C(=O)C=C3[C@@]4(C)C=C(C#N)C(=O)C(C)(C)[C@@H]4CC[C@@]3(C)[C@]1(C)CC2 [Bardoxolone Methyl] (10 µM)
morphology score [1]: -0.259
SARS-CoV-2 infection rate [2]: 107% (inactive)

Cc1cc(-c2cc(O)ccc2Cl)cc2nnc(Nc3ccc(OCCN4CCCC4)cc3)nc12 (0.833333 µM)
morphology score [1]: -0.04
SARS-CoV-2 infection rate [2]: 103% (inactive)

N[C@@H]1CONC1=O [cycloserine-(D)] (10 µM)
morphology score [1]: 0.0631
SARS-CoV-2 infection rate [2]: 92.5% (inactive)

O=c1[nH]cnc2c1ncn2[C@H]1CC[C@@H](CO)O1 [didanosine] (10 µM)
morphology score [1]: 0.186
SARS-CoV-2 infection rate [2]: 112% (inactive)

CCC[C@H]1C(=O)N2C(N(C)C)=Nc3ccc(C)cc3N2C1=O [azapropazone] (10 µM)
morphology score [1]: 0.165
SARS-CoV-2 infection rate [2]: 94% (inactive)

COC(=O)Nc1nc2cc(Sc3ccccc3)ccc2[nH]1 [fenbendazole] (0.833333 µM)
morphology score [1]: 0.126
SARS-CoV-2 infection rate [2]: 106% (inactive)

O=C(O)c1c(Cl)c(Cl)c(Cl)c(Cl)c1-c1c2cc(I)c(=O)c(I)c-2oc2c(I)c(O)c(I)cc12 [rose-bengal] (0.833333 µM)
morphology score [1]: 0.318
SARS-CoV-2 infection rate [2]: 98.2% (inactive)

CCc1cn([C@H]2C[C@H](O)[C@@H](CO)O2)c(=O)[nH]c1=O [edoxudine] (10 µM)
morphology score [1]: 0.0361
SARS-CoV-2 infection rate [2]: 108% (inactive)

CCCCCCCCCCCCCCCCCCCCCC(=O)O (10 µM)
morphology score [1]: 0.0564
SARS-CoV-2 infection rate [2]: 108% (inactive)

NC(=O)N1c2ccccc2C=Cc2ccccc21 [carbamazepine] (10 µM)
morphology score [1]: -0.0216
SARS-CoV-2 infection rate [2]: 108% (inactive)

CN(C)C(=O)COC(=O)Cc1ccc(OC(=O)c2ccc(NC(=N)N)cc2)cc1 [Camostat mesylate] (10 µM)
morphology score [1]: 0.0371
SARS-CoV-2 infection rate [2]: 104% (inactive)

CC(C)(Oc1ccc(C(=O)c2ccc(Cl)cc2)cc1)C(=O)O [fenofibric-acid] (10 µM)
morphology score [1]: 0.137
SARS-CoV-2 infection rate [2]: 97% (inactive)

Cc1ccccc1CN1C(=O)C2=C(CCN(Cc3ccccc3)C2)N2CCN=C12 (0.833333 µM)
morphology score [1]: -0.16
SARS-CoV-2 infection rate [2]: 82% (inactive)

CO[C@@H](C(=O)N1Cc2[nH]nc(NC(=O)c3ccc(N4CCN(C)CC4)cc3)c2C1)c1ccccc1 [danusertib] (10 µM)
morphology score [1]: 0.109
SARS-CoV-2 infection rate [2]: 115% (inactive)

COc1cc(Oc2ccnc3cc(OC)c(OC)cc23)ccc1NC(=O)NC(C)c1nccs1 (stereo unspecified) (10 µM)
morphology score [1]: 0.332
SARS-CoV-2 infection rate [2]: 101% (inactive)

Cc1ccc(C)c(OCCCC(C)(C)C(=O)O)c1 [gemfibrozil] (10 µM)
morphology score [1]: -0.0506
SARS-CoV-2 infection rate [2]: 98.5% (inactive)

C=CCC1(CC(C)C)C(=O)NC(=O)NC1=O [butalbital] (10 µM)
morphology score [1]: -0.0632
SARS-CoV-2 infection rate [2]: 117% (inactive)

CC(C)c1nc(CN(C)C(=O)N[C@H](C(=O)N[C@@H](Cc2ccccc2)C[C@H](O)[C@H](Cc2ccccc2)NC(=O)OCc2cncs2)C(C)C)cs1 [ritonavir] (10 µM)
morphology score [1]: 0.0318
SARS-CoV-2 infection rate [2]: 104% (inactive)

OC[C@H]1O[C@@H](Oc2cc3c(O)cc(O)cc3[o+]c2-c2ccc(O)c(O)c2)[C@H](O)[C@@H](O)[C@@H]1O [kuromanin] (10 µM)
morphology score [1]: -0.129
SARS-CoV-2 infection rate [2]: 110% (inactive)

CC(C)c1ccc(C(=O)N=C(N)N)cc1S(C)(=O)=O [cariporide] (10 µM)
morphology score [1]: 0.169
SARS-CoV-2 infection rate [2]: 101% (inactive)

C/C=C1\[C@H]2C=C(C)C[C@]1(N)c1ccc(=O)[nH]c1C2 [(-)-Huperzine A] (10 µM)
morphology score [1]: -0.118
SARS-CoV-2 infection rate [2]: 108% (inactive)

COc1cc(C2Oc3cc([C@H]4Oc5cc(O)cc(O)c5C(=O)[C@@H]4O)ccc3OC2CO)ccc1O (stereo partly specified) [silibinin] (10 µM)
morphology score [1]: 0.0273
SARS-CoV-2 infection rate [2]: 104% (inactive)

Cc1ccc2c(c1)c1c(n2CCc2ccc(C)nc2)CCN(C)C1 [latrepirdine] (10 µM)
morphology score [1]: 0.241
SARS-CoV-2 infection rate [2]: 96.5% (inactive)

CC(=O)c1ccc2c(c1)C(=O)C1(CC1)O2 [spizofurone] (10 µM)
morphology score [1]: -0.0677
SARS-CoV-2 infection rate [2]: 112% (inactive)

CC[N+](CC)(CC)CC(=O)Nc1c(C)cccc1C (10 µM)
morphology score [1]: 0.0409
SARS-CoV-2 infection rate [2]: 104% (inactive)

CN(C)C(=O)CCSC(SCCC(=O)O)c1cccc(/C=C/c2ccc3ccc(Cl)cc3n2)c1 (stereo unspecified) (10 µM)
morphology score [1]: 0.011
SARS-CoV-2 infection rate [2]: 108% (inactive)

NCCC(=O)N[C@@H](Cc1c[nH]cn1)C(=O)O [carnosine] (0.833333 µM)
morphology score [1]: 0.0964
SARS-CoV-2 infection rate [2]: 99% (inactive)

CNC(=O)Nc1ccc(-c2nc(N3CC4CCC(C3)O4)c3cnn(C4CCC5(CC4)OCCO5)c3n2)cc1 (0.833333 µM)
morphology score [1]: -0.104
SARS-CoV-2 infection rate [2]: 100% (inactive)

CCCCNNC(=O)c1ccc(Br)cc1 (0.833333 µM)
morphology score [1]: -0.294
SARS-CoV-2 infection rate [2]: 116% (inactive)

Cc1ccc2c(c1)=C(c1ccccc1)C(C1=NN(C(=O)CCC(=O)O)C(c3ccc(Br)cc3)C1)C(=O)N=2 (stereo unspecified) (10 µM)
morphology score [1]: -0.085
SARS-CoV-2 infection rate [2]: 104% (inactive)

CCc1ccc(C(=O)C(C)CN2CCCCC2)cc1 (stereo unspecified) [eperisone] (10 µM)
morphology score [1]: 0.374
SARS-CoV-2 infection rate [2]: 80% (inactive)

NC1=N[C@@](c2cccc(-c3cncnc3)c2)(c2ccnc(C(F)F)c2)c2cccc(F)c21 (10 µM)
morphology score [1]: 0.163
SARS-CoV-2 infection rate [2]: 92.5% (inactive)

CN(C)c1ccc2c(c1)Sc1cc(N(C)C)ccc1N2 [leucomethylene-blue] (0.833333 µM)
morphology score [1]: 0.0825
SARS-CoV-2 infection rate [2]: 114% (inactive)

O=C1NC(=O)c2c1c1c3ccccc3n3c1c1c2c2ccccc2n1C1CCC3O1 (10 µM)
morphology score [1]: -0.0614
SARS-CoV-2 infection rate [2]: 108% (inactive)

CCN1CCN(c2ccc(C(C)(C)NC(=O)c3cc4[nH]c5ccccc5c(=O)c4cc3F)cn2)CC1 (10 µM)
morphology score [1]: 0.572
SARS-CoV-2 infection rate [2]: 55% (active)

COc1cc2nccc(Oc3ccc(NC(=O)Nc4ccc(F)cc4F)c(F)c3)c2cc1OC (10 µM)
morphology score [1]: 0.12
SARS-CoV-2 infection rate [2]: 111% (inactive)

CN(C)c1cc(CNCC(C)(C)C)c(O)c2c1C[C@H]1C[C@H]3[C@H](N(C)C)C(O)=C(C(N)=O)C(=O)[C@@]3(O)C(O)=C1C2=O [omadacycline] (10 µM)
morphology score [1]: 0.179
SARS-CoV-2 infection rate [2]: 97.5% (inactive)

COc1cc2c(cc1O)CC[C@@H]1[C@@H]2CC[C@]2(C)[C@@H](O)CC[C@@H]12 [2-methoxyestradiol] (0.833333 µM)
morphology score [1]: 0.00558
SARS-CoV-2 infection rate [2]: 102% (inactive)

— the supplement of paper PMC13380429
